Compounds with a hit are over-represented: about 19% of the library has one in this group of screens.
DT40 TDP1 CPT – growth inhibition of DT40 Tdp1-/-;hTDP1 cells with camptothecin (screen for TDP1 inhibitors); Potency, µM (highest dose often 46.2 µM), most hits filed as inhibitors; chicken DT40 Tdp1-/-;hTDP1 cells + 20 nM CPT, ATP luminescence, 48 h; AID 686979; 12% of 420,000 active; also: nearly all actives have a fitted effect of over 55% in size
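Chicken DT40 Tdp1-/- cells stably complemented with human TDP1 were seeded at 400 cells/well in medium containing 20 nM camptothecin, exposed to pin-transferred compounds, and grown at 37 °C for at least 48 hr. Viability was read as ATP luminescence.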
HT1080 IDH1KD tx – HT-1080 IDH1 knockdown cell toxicity (counter line); HT-1080 IDH1 knockdown viability, ATP luminescence, 48 h; Potency, µM (doses to about 46.1 µM), hits mostly cytotoxic; 2% of 360,000 active; AID 686971
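% activity derives from luminescence (CellTiter-Glo), normalised to DMSO and no-cell wells. HT-1080-IDH1KD cells, 750/well, had 48 h compound exposure at 37 °C.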
TDP1 cell noCPT – qHTS for Inhibitors of human tyrosyl-DNA phosphodiesterase 1 (TDP1): qHTS in cells in absence of CPT. DT40 Tdp1-/- hTDP1 cells, no CPT, ATP luminescence, 48 h. Potency, µM (highest dose often 46.2 µM), most hits filed as inhibitors. 15% of 420,000 active. AID 686978, 2013; also: nearly all actives have a fitted effect of over 55% in size
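Seeded 400 DT40-hTDP1 cells/well (vehicle DMSO, no 20 nM CPT); pinned compounds; ≥48 hr at 37 °C; CellTiter-Glo luminescence as viability measure.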
HT1080-NT tox – kills 2HG-producing HT-1080-NT fibrosarcoma cells | 1.6% of 360,000 active | HT-1080-NT fibrosarcoma viability, CellTiter-Glo ATP luminescence, 48 h | AID 686970 | Potency, µM (top dose mostly 46.1 µM), usual class: cytotoxic;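 also: NT is the 2HG producing partner of a matched IDH1 knockdown line; nearly all actives have a fitted effect of over 55% in size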
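Compounds were tested in concentration-response format on HT-1080-NT cells for 48 hours at 37 degrees C. Cell viability came from CellTiter-Glo luminescence; curves were classified by r2, response magnitude and activity.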
IL-1B inflam inh – inhibitors of inflammasome signaling (IL-1 beta secretion); activity change, % at 57.5 µM; THP-1 LPS/ATP IL-1B secretion, AlphaLISA, 16 h; stronger effect = lower value; 4.7% of 360,000 active; in the data active = activity change below about -50%; inconclusive = mostly about -30% to -49%
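Secreted IL-1B measured by AlphaLISA bead assay after 16 h compound exposure of THP-1 cells; compounds (final up to 57.5 uM) added 1 h before LPS (250 ng/mL) and ATP (1.25 mM) stimulation; lower signal means less secretion.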
A number is an active result; - = inactive; ? = inconclusive; . = not tested or not shown. Unless noted, calls follow the shape of the dose curve; as a rule, active = well fitted curve in the direction sought with a large enough effect; inconclusive = small, poorly fitted or top-dose-only effect, or another doubt; inactive = no such curve, though single readings can be large; an effect the other way counts as inactive or inconclusive.

SMILES	DT40 TDP1 CPT	HT1080 IDH1KD tx	TDP1 cell noCPT	HT1080-NT tox	IL-1B inflam inh
COc1ccc(C=C2C(=O)NC(=S)NC2=O)cc1	?	-	?	-	-
COc1cccc(NC(=O)CN2CC(c3ccccc3)CC2=O)c1 (centres undefined)	-	-	-	-	-
CC(=O)Nc1ccc(OCC(O)Cn2c3ccccc3c3ccccc32)c(C)c1 (centres undefined)	?	?	18µM	?	-60
CCC(=NCc1ccc2c(c1)OCO2)c1c(O)n(C2CCCCC2)c(=O)[nH]c1=O	?	?	?	-	-
O=C1NC(=S)NC(=O)C1=Cc1c(Cl)cccc1Cl	10µM	-	16µM	-	-99
O=C(NC(=S)N1CC1)c1ccccc1	-	-	?	-	-
C[C@@H]1CN(C2CCC(C#N)(c3ccc(F)cc3)CC2)CC[C@]1(C(=O)O)c1ccccc1 (some centres undefined)	-	-	-	?	-
CN1CCc2nc3sc(C#N)c(N)c3c(-c3cccs3)c2C1	?	-	21µM	-	-
c1ccc(C2(NC3=NCCO3)CCCCC2)cc1	?	-	9.2µM	-	?
COC(=O)[C@@]1(C)CC[C@]2(C)CC[C@@]3(C)C(=CC(=O)C4[C@@]5(C)CC[C@H](O)C(C)(C)[C@@H]5CC[C@]43C)[C@H]2C1 (some centres undefined)	-	-	?	-	-
CNS(=O)(=O)c1ccc(-c2ccc(C=C3C(=O)NC(=O)NC3=O)o2)cc1	-	-	-	-	-
Cn1c(NN=O)nc2ccccc21	?	4.61µM	?	?	-
Cc1ccc(C)c(N2CCN(C(=O)C3CCN(Cc4nc(-c5cccc(Cl)c5)oc4C)CC3)CC2)c1	9.2µM	.	6.5µM	.	.
CC1=NN(c2ccccc2)C(=O)C1/C=C1\C(=O)NC(=O)N(c2cc(C)cc(C)c2)C1=O (centres undefined)	-	-	?	-	-
O=NN1CCCCC1	-	-	-	?	-
O=C(NCCCN1CCCC1)c1ccc2c(c1)N(Cc1cccc(Cl)c1)C(=O)c1ccccc1S2=O (centres undefined)	?	?	?	16µM	-
CCc1cc2c(cc1-c1csc(C/C(N)=N/O)n1)C(C)(C)CCC2(C)C	?	?	18µM	?	-
CCCCOc1ccc(C(=O)NCCc2csc(-c3ccc(OC)cc3)n2)cc1	4.61µM	.	4.11µM	.	.
CC1=Nc2ccccc2/C1=C/c1c(O)n(C)c(=O)[nH]c1=O	?	-	?	-	-103
CC(NCc1ccc(Cl)cc1)C(O)c1ccccc1 (centres undefined)	-	?	-	-	-
CNC(=O)Oc1cc2c(cc1C(C)(C)C)CCC2	16.4µM	-	16.4µM	-	-
CCOc1ccccc1CN1C2CCC1CC(c1ccc(C)cc1)C2 (centres undefined)	23µM	-	18µM	-	-
COC1C(O)C(C)O[C@H](OC2CC[C@@]3(C=O)C4CC[C@]5(C)C(C6=CC(=O)OC6)CC[C@@]5(O)C4CC[C@@H]3C2)C1O (some centres undefined)	0.65µM	.	0.37µM	.	.
CCCCCCCCN1C(=O)[C@H](CC(=O)NCCc2ccccc2OC)C[C@@]2(C(=O)OC)CCCCC=C12	?	?	?	?	-70
OCCCNc1ccccc1	-	.	-	.	.
O=C(Nc1cc[c]([Sb](=[O])([OH])[OH])cc1)c1ccccc1	-	.	-	.	.
COc1ccc(-c2nc(CSCC(=O)N3CCN(c4ccc(F)cc4)CC3)c(C)o2)cc1	13µM	.	8.2µM	.	.
C#CCOc1ccc2c(c1)c(C(C)=O)c(C)n2Cc1ccccc1	-	-	?	-	-
